Among the data in PMC7862700, “An all-to-all approach to the identification of sequence-specific readers for epigenetic DNA modifications on cytosine” are binding signal values, retold here.

What all share (experiment): DAPPL (digital affinity profiling via proximity ligation, sequencing); 10 mM Tris-HCl pH 7.5, 50 mM NaCl, 1 mM DTT, 4% glycerol, room temperature, 30 min; GST-TFs on glutathione beads, 16-mer random dsDNA library, 0.1% formaldehyde crosslink after washing; high values mean tight binding
Common to all, as to conditions: protein: recombinant; tags: N-terminal GST; dsDNA, one strand shown

One test deals with T1, FLI1 (Homo sapiens, UniProt Q01543 1-452).
T1 sequence: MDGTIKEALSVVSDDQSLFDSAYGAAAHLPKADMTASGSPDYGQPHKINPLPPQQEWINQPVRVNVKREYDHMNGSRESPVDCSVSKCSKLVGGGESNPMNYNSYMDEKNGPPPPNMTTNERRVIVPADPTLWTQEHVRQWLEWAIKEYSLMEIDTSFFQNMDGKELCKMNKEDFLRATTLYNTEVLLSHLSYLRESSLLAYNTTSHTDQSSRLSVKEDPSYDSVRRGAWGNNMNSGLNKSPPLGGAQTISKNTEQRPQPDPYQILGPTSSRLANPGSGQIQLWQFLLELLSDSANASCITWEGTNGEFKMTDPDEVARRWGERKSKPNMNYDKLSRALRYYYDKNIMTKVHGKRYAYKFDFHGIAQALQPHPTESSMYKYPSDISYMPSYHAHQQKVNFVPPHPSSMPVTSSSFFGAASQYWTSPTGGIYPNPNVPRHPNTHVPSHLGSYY
In a few lines:
(§1)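 Each value of binding signal is a hexamer's read frequency for a factor divided by the same hexamer's frequency in the tag-only sample. Barcoded, bead-captured GST fusions of human transcription factors made in yeast were pooled with that sample and incubated with 200 nmole of a random double-stranded 16-mer DNA library in Tris/NaCl/DTT/glycerol buffer at room temperature for 30 min. Washing, 0.1% formaldehyde crosslinking, proximity ligation, PCR and Illumina NextSeq500 sequencing followed.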

A further test addresses T2, ELK1 (Homo sapiens, UniProt P19419 1-428).
T2 sequence: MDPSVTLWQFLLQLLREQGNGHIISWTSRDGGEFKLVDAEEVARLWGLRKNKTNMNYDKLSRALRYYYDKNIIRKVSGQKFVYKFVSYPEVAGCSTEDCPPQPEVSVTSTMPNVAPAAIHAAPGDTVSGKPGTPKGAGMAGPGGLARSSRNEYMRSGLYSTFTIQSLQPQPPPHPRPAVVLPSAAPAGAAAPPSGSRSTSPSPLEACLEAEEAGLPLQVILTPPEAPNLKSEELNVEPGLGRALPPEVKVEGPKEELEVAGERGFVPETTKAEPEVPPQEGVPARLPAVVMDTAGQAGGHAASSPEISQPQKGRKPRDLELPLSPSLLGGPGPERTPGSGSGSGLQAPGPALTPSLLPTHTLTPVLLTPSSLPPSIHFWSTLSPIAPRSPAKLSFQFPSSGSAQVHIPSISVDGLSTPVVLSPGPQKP
In a few lines: as §1

The next test concerns the target T3, GABPA (Homo sapiens, UniProt Q06546 1-454).
T3 sequence: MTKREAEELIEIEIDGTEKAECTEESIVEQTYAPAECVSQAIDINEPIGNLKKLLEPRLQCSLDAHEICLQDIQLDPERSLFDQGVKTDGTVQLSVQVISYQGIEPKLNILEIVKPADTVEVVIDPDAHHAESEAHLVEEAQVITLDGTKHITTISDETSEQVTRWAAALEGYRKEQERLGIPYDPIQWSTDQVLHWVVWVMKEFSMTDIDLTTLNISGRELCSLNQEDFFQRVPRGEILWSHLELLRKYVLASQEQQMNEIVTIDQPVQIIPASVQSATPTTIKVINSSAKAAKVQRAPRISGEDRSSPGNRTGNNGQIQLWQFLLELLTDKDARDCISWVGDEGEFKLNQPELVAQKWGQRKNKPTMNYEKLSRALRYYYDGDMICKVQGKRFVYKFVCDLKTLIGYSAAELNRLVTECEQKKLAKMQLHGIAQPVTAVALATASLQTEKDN
The essentials: as §1

The next test addresses T4, ERG (Homo sapiens, UniProt P11308 1-479).
T4 sequence: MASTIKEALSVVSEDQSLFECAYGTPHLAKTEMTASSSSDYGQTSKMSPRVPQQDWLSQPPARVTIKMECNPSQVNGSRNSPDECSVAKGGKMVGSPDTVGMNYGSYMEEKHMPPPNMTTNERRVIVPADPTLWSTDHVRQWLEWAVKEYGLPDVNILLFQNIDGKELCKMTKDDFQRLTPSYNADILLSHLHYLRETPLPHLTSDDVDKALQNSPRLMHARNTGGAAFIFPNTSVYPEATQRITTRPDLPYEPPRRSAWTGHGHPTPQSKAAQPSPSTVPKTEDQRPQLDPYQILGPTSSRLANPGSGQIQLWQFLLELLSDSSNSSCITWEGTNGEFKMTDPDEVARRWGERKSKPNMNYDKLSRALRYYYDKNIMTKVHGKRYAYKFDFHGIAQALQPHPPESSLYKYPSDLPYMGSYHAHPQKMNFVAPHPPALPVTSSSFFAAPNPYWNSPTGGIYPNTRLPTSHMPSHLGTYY
The essentials: as §1

The target in the next test is ELF1 (Homo sapiens, UniProt P32519 1-619). The essentials: as §1
ELF1, sequence (P32519 whole entry): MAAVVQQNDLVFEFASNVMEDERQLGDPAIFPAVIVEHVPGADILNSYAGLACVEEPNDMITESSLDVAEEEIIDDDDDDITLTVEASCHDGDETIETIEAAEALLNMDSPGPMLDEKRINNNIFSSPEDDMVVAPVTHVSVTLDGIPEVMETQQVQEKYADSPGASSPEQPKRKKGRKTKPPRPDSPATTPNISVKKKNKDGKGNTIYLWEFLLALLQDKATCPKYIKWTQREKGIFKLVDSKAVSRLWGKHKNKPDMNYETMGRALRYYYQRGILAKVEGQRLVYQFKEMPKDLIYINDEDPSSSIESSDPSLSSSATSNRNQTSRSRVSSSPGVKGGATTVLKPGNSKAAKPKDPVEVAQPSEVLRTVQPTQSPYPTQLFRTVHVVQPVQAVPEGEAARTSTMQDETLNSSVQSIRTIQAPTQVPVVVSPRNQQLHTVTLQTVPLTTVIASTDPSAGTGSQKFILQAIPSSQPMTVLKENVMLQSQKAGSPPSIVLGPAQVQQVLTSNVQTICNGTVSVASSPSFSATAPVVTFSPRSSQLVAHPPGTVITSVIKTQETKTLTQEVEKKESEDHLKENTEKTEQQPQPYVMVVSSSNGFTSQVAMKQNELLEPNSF
The target of a further test is T5, EHF (Homo sapiens, UniProt Q9NZC4 1-300).
T5 sequence: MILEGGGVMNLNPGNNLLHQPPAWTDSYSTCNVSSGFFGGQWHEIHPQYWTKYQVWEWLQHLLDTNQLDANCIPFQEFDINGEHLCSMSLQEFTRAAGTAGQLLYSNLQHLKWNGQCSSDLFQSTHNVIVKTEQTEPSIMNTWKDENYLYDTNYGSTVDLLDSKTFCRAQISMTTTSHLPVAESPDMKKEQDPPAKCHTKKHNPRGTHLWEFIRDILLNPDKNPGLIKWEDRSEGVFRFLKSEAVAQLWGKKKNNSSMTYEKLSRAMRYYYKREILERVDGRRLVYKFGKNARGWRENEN
In a few lines: as §1

The target of a further test is SPI1 (Homo sapiens, UniProt P17947 1-270). In a few lines:
as §1

In a further test the target is SPIB (Homo sapiens, UniProt Q01892 1-262). In a few lines:
as §1

Another test deals with T6, ELK3 (Homo sapiens, UniProt P41970 1-407).
T6 sequence: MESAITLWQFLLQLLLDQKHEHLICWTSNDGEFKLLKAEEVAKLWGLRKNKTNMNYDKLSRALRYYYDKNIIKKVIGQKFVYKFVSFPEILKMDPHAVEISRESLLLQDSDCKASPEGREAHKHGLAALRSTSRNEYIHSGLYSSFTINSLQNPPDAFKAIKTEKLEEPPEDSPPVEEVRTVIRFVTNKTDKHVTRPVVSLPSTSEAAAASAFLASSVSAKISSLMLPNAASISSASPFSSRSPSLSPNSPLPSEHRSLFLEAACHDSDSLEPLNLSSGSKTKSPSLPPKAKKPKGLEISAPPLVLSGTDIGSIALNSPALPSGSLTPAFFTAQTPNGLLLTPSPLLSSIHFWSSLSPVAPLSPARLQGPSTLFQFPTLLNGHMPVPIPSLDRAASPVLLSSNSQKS
The essentials: as §1

Another test addresses T7, FEV (Homo sapiens, UniProt Q99581 1-238).
T7 sequence: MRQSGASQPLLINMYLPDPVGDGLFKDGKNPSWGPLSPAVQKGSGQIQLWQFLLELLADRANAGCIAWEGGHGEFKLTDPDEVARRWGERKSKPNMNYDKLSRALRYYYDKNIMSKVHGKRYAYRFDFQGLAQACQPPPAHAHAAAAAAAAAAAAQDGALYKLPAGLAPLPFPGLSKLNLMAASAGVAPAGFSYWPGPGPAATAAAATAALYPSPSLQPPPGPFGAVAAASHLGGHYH
In a few lines:
as §1

A further test addresses ETV5 (Homo sapiens, UniProt P41161 1-510). In a few lines: as §1
The target of a further test is T8, SPIC (Homo sapiens, UniProt Q8N5J4 1-248).
T8 sequence: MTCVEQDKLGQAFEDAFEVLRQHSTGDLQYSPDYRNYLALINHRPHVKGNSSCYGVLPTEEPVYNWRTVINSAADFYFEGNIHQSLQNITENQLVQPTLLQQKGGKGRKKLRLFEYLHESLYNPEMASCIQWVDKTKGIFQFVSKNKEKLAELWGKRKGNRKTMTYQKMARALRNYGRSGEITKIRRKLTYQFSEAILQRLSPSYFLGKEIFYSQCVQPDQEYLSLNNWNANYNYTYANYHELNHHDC
In a few lines: as §1

Another test concerns the target ELF4 (Homo sapiens, UniProt Q99607 1-663). In a few lines: as §1
In the next test the target is T9, ELK4 (Homo sapiens, UniProt P28324-2 1-405).
T9 sequence: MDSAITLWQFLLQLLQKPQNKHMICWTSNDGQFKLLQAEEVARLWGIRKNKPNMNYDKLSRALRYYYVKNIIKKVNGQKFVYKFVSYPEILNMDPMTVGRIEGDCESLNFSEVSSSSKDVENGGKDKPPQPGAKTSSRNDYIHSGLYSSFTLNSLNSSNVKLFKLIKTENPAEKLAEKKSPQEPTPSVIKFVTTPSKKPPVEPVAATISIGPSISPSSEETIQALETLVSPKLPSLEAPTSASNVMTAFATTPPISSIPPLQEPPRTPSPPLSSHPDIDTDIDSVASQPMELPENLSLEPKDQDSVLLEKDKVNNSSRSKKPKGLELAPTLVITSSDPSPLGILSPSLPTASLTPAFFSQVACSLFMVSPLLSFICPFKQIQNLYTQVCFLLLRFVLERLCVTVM
In a few lines:
as §1

In a further test the target is T10, ETV2 (Homo sapiens, UniProt O00321 1-342).
T10 sequence: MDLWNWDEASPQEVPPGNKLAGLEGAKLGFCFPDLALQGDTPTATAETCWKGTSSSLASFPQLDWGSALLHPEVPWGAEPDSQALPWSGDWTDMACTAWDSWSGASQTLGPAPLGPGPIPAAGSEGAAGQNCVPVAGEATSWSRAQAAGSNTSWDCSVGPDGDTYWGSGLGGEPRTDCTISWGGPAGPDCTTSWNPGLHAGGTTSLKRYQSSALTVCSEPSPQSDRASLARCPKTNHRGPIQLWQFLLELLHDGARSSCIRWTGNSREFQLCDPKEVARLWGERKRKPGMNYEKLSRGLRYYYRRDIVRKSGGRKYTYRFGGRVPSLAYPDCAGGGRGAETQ
In a few lines: as §1

For the next test, the target named is T11, ELF3 (Homo sapiens, UniProt P78545 1-371).
T11 sequence: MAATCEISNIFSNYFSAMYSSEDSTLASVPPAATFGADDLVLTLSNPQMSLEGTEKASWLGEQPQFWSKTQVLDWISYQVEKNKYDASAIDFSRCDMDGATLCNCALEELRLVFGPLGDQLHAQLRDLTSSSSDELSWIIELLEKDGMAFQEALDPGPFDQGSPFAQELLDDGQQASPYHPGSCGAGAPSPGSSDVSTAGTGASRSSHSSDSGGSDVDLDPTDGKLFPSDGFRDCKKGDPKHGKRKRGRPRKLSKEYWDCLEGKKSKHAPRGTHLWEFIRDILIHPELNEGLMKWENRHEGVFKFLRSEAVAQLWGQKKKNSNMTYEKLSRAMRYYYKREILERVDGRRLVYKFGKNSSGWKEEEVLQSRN
The essentials: as §1

Another test concerns the target ETV1 (Homo sapiens, UniProt P50549 1-477). In a few lines:
as §1

ETV1, sequence (P50549 whole entry): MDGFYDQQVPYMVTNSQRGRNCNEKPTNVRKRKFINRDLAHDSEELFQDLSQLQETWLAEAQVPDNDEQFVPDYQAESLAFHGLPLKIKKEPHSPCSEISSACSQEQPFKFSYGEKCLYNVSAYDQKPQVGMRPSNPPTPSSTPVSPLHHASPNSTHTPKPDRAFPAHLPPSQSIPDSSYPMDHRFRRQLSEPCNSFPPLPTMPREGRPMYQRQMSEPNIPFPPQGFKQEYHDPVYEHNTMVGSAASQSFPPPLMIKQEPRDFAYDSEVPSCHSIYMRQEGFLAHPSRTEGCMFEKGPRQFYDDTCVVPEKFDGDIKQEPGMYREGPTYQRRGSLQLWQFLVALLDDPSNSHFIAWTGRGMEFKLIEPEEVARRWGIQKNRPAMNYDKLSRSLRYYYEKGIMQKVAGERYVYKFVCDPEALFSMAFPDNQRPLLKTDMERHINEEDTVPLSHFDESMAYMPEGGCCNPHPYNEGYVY
ETV5, sequence (P41161 whole entry): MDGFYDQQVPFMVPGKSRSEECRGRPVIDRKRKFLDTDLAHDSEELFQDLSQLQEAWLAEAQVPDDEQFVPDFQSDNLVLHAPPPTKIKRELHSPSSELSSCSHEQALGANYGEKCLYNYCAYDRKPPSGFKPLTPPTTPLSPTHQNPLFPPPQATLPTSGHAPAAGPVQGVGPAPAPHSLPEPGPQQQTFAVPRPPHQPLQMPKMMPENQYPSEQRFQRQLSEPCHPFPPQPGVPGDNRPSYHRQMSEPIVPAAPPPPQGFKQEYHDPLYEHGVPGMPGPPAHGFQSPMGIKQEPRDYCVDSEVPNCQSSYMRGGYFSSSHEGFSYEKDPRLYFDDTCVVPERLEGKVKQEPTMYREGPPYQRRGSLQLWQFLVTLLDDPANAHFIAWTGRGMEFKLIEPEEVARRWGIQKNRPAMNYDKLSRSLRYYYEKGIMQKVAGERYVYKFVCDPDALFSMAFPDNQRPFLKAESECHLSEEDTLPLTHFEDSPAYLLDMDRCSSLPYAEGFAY
SPIB, sequence (Q01892 whole entry): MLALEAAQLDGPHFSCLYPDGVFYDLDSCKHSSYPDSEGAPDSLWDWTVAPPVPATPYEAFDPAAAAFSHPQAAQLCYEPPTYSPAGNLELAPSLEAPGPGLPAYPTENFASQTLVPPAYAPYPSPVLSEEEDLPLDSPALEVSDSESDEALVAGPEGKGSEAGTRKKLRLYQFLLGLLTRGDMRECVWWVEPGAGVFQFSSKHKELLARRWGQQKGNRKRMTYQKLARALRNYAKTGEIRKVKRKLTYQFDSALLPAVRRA
ELF4, sequence (Q99607 whole entry): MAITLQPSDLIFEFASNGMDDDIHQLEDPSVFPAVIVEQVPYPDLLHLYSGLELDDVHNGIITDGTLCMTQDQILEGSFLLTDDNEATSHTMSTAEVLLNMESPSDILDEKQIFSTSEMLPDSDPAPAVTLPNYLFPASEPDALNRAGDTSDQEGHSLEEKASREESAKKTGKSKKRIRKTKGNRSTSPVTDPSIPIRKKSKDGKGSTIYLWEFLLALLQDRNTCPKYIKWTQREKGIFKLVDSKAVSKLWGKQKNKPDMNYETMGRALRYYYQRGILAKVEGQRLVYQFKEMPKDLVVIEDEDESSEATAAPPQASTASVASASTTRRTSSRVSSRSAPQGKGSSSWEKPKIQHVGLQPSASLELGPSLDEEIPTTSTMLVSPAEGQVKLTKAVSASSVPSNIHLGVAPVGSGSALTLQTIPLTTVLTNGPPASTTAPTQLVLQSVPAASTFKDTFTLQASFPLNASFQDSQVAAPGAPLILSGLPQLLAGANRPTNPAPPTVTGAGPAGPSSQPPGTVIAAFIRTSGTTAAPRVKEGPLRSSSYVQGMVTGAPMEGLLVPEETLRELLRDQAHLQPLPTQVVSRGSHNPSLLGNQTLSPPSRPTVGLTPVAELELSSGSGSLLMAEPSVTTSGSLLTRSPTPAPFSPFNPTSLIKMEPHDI

With ATACGG, the binding signal with FLI1 is 1.19 fold enrichment (6-mer frequency, TF over GST control); in the test with ELK1, 1.16 fold enrichment (6-mer frequency, TF over GST control); with GABPA it was 1.17 fold enrichment (6-mer frequency, TF over GST control); in the test with ERG it was 1.23 fold enrichment (6-mer frequency, TF over GST control); with ELF1 it was 1.19 fold enrichment (6-mer frequency, TF over GST control); with EHF, 1.2 fold enrichment (6-mer frequency, TF over GST control). Moreover, the binding signal with SPI1 was 1.31 fold enrichment (6-mer frequency, TF over GST control); with SPIB, 1.23 fold enrichment (6-mer frequency, TF over GST control); with ELK3 it was 1.23 fold enrichment (6-mer frequency, TF over GST control); in the test with FEV, 1.16 fold enrichment (6-mer frequency, TF over GST control); with ETV5, 1.25 fold enrichment (6-mer frequency, TF over GST control); in the test with SPIC, 1.2 fold enrichment (6-mer frequency, TF over GST control). The binding signal in the test with ELF4 is 1.2 fold enrichment (6-mer frequency, TF over GST control); with ELK4 it was 1.03 fold enrichment (6-mer frequency, TF over GST control); in the test with ETV2 it was 1.22 fold enrichment (6-mer frequency, TF over GST control); with ELF3 it was 1.25 fold enrichment (6-mer frequency, TF over GST control); with ETV1, 1.21 fold enrichment (6-mer frequency, TF over GST control).
